The source of these data is PubChem BioAssay (NCI).

Compounds without any hit were thinned out: in the full panel of roughly 79,000, 15% have a hit. Unmarked numbers belong to inactive results. Calls of active or inactive are those of the source. No stated cut-off is given here; in the data, active means growth inhibition above about 70%; inactive means the rest.

A short description of assay [1]: NCI Yeast Anticancer Drug Screen. Data for the rad50 strain (AID 155).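 Further: 0% = growth of vehicle-only cultures of the same strain.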 Particulars: S. cerevisiae rad50 strain growth inhibition, stronger effect = higher value. In short, it runs like this: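 Growth of the mutant yeast was measured after compound exposure and referenced to vehicle-treated cultures.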
Assay [2] in a line: NCI Yeast Anticancer Drug Screen. Data for the mec2-1 strain (AID 157). The following applies: S. cerevisiae mec2-1 strain, stronger effect = higher value. In short, it runs like this:
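Yeast mec2-1 mutant treated with compound. Readout: growth inhibition vs vehicle controls.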

A short description of assay [3]: NCI Yeast Anticancer Drug Screen. Data for the sgs1 mgt1 strain (AID 161).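 Further: 0% = growth of cultures given vehicle only.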 Particulars: S. cerevisiae sgs1 mgt1 strain, stronger effect = higher value. In short, it runs like this: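 Test agents were incubated with a DNA-repair-mutant yeast strain. Growth was then read and compared against vehicle-treated controls.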
The nature of assay [4]: NCI Yeast Anticancer Drug Screen. Data for the cln2 rad14 strain (AID 165).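 Further: 0% = growth equal to vehicle treated cultures.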 Particulars: S. cerevisiae cln2 rad14 strain, stronger effect = higher value. In short, it runs like this: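 cln2 rad14 yeast strain; compound exposure; growth inhibition read vs vehicle controls.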
The nature of assay [5]: NCI Yeast Anticancer Drug Screen. Data for the bub3 strain (AID 167). The following applies: S. cerevisiae bub3 mutant strain, stronger effect = higher value. In short, it runs like this:
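Whole-cell yeast assay. The mutant strain was incubated with compounds, and growth inhibition was determined by comparison with vehicle-treated cells.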

Assay [6] is described as follows: NCI Yeast Anticancer Drug Screen. Data for the mlh1 rad18 strain (AID 175). The following applies: S. cerevisiae mlh1 rad18 strain growth inhibition, stronger effect = higher value. The method, boiled down: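 Yeast w/ defined DNA-repair lesions; compound exposure; growth vs vehicle controls → % inhibition.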
Where [7] appears, read: at 5.0 µM (retest, dose inferred, filed as 0.5).
Setting [8] is: at 50.0 µM (retest, dose inferred, filed as 5.0).

Regarding `COC(=O)/C(C#N)=C1\NC(=O)CC(c2ccccc2)C1C#N` (stereo not given), the growth inhibition in assay [1] (setting [7]) is 12%; in assay [1] (setting [8]) it was 20%; in assay [1] (at 50.0 µM), -25.2%; in assay [2] (setting [7]) it was 9%; in assay [2] (setting [8]) it was 16%; in assay [2] (at 50.0 µM), -27.1%. For the same compound, the growth inhibition is 21% in assay [3] (setting [7]); 20% in assay [3] (setting [8]); 9.25% in assay [3] (at 50.0 µM); 5% in assay [4] (setting [7]); 19% in assay [4] (setting [8]); -1.3% in assay [4] (at 50.0 µM). The growth inhibition was 10% in assay [5] (setting [7]); 13% in assay [5] (setting [8]); -0.9% in assay [5] (at 50.0 µM); 23% in assay [6] (setting [7]); 18% in assay [6] (setting [8]); -16.7% in assay [6] (at 50.0 µM).

Take `C/C(=N\N(C)C(=S)Nc1ccccc1)c1ccccn1`: the growth inhibition is -2% in assay [1] (setting [7]); 11% in assay [1] (setting [8]); 93.5% (active) in assay [1] (at 50.0 µM); -4% in assay [2] (setting [7]); 9% in assay [2] (setting [8]); 63.2% in assay [2] (at 50.0 µM). Further, the growth inhibition was -6% in assay [3] (setting [7]); 22% in assay [3] (setting [8]); 71.7% (active) in assay [3] (at 50.0 µM); -5% in assay [4] (setting [7]); -18% in assay [4] (setting [8]); 54.9% in assay [4] (at 50.0 µM). In addition, the growth inhibition in assay [5] (setting [7]) is -12%; in assay [5] (setting [8]) it was 36%; in assay [5] (at 50.0 µM), 82% (active); in assay [6] (setting [7]) it was -10%; in assay [6] (setting [8]), 65%; in assay [6] (at 50.0 µM), 61.8%.

Consider `Cc1c(N=Nc2cccc(F)c2)c(-c2ccccc2)nn1C(N)=S`, for which the growth inhibition in assay [1] (setting [7]) is 14%; in assay [1] (setting [8]) it was 97% (active); in assay [1] (at 50.0 µM), 99.2% (active); in assay [2] (setting [7]), 1%; in assay [2] (setting [8]) it was 98% (active); in assay [2] (at 50.0 µM) it was 99.4% (active). Besides, the growth inhibition is 3% in assay [3] (setting [7]); 99% (active) in assay [3] (setting [8]); 99.4% (active) in assay [3] (at 50.0 µM); -5% in assay [4] (setting [7]); 96% (active) in assay [4] (setting [8]); 99.1% (active) in assay [4] (at 50.0 µM). Besides, the growth inhibition was 1% in assay [5] (setting [7]); 97% (active) in assay [5] (setting [8]); 99.5% (active) in assay [5] (at 50.0 µM); 0% in assay [6] (setting [7]); 98% (active) in assay [6] (setting [8]); 99.2% (active) in assay [6] (at 50.0 µM).

As for `CC12OC(=O)C(C(N)=O)=C1C=C(c1ccccc1)CC2c1ccccc1` (stereo not given), the growth inhibition is -1% in assay [1] (setting [7]); 23% in assay [1] (setting [8]); 65% in assay [1] (at 50.0 µM); 12% in assay [2] (setting [7]); 53% in assay [2] (setting [8]); 43.9% in assay [2] (at 50.0 µM). In addition, the growth inhibition in assay [3] (setting [7]) is -5%; in assay [3] (setting [8]), 67%; in assay [3] (at 50.0 µM) it was 86.8% (active); in assay [4] (setting [7]), -3%; in assay [4] (setting [8]) it was 21%; in assay [4] (at 50.0 µM), 82.5% (active). Moreover, the growth inhibition was -4% in assay [5] (setting [7]); 60% in assay [5] (setting [8]); 87.5% (active) in assay [5] (at 50.0 µM); 11% in assay [6] (setting [7]); 83% (active) in assay [6] (setting [8]); 86.1% (active) in assay [6] (at 50.0 µM).

Consider `O=[N+]([O-])c1cc(NC(=S)SCc2ccccc2)ccc1Cl`, for which the growth inhibition in assay [1] (setting [7]) is 92% (active); in assay [1] (setting [8]) it was 98% (active); in assay [1] (at 50.0 µM) it was 98.8% (active); in assay [2] (setting [7]), 74% (active); in assay [2] (setting [8]), 99% (active); in assay [2] (at 50.0 µM), 99.3% (active). For the same compound, the growth inhibition in assay [3] (setting [7]) is 92% (active); in assay [3] (setting [8]), 99% (active); in assay [3] (at 50.0 µM) it was 99.2% (active); in assay [4] (setting [7]), 29%; in assay [4] (setting [8]), 97% (active); in assay [4] (at 50.0 µM) it was 99.1% (active). The growth inhibition is 8% in assay [5] (setting [7]); 97% (active) in assay [5] (setting [8]); 99.2% (active) in assay [5] (at 50.0 µM); 91% (active) in assay [6] (setting [7]); 99% (active) in assay [6] (setting [8]); 99.2% (active) in assay [6] (at 50.0 µM).

As for `OC(c1cc(-c2ccc(Cl)cc2Cl)nc2ccccc12)C1CCCCN1` (stereo not given), the growth inhibition in assay [1] (setting [7]) is -6%; in assay [1] (setting [8]), 98% (active); in assay [1] (at 50.0 µM), 98.8% (active); in assay [2] (setting [7]) it was -4%; in assay [2] (setting [8]), 99% (active); in assay [2] (at 50.0 µM), 72.2% (active). Further, the growth inhibition in assay [3] (setting [7]) was -5%; in assay [3] (setting [8]) it was 99% (active); in assay [3] (at 50.0 µM), 99.1% (active); in assay [4] (setting [7]), -3%; in assay [4] (setting [8]), 97% (active); in assay [4] (at 50.0 µM), 64.7%. In addition, the growth inhibition in assay [5] (setting [7]) is 0%; in assay [5] (setting [8]), 99% (active); in assay [5] (at 50.0 µM) it was 98.8% (active); in assay [6] (setting [7]) it was -6%; in assay [6] (setting [8]), 99% (active); in assay [6] (at 50.0 µM), 97.3% (active).

For the compound `c1ccc2c(CCc3ccncc3)cccc2c1`, the growth inhibition in assay [1] (setting [7]) is 4%; in assay [1] (setting [8]) it was 74% (active); in assay [1] (at 50.0 µM), 95.4% (active); in assay [2] (setting [7]) it was 2%; in assay [2] (setting [8]) it was 60%; in assay [2] (at 50.0 µM) it was 95.5% (active). Further, the growth inhibition was 1% in assay [3] (setting [7]); 60% in assay [3] (setting [8]); 96% (active) in assay [3] (at 50.0 µM); 3% in assay [4] (setting [7]); 53% in assay [4] (setting [8]); 88.5% (active) in assay [4] (at 50.0 µM). The growth inhibition in assay [5] (setting [7]) was 10%; in assay [5] (setting [8]) it was 81% (active); in assay [5] (at 50.0 µM), 94.1% (active); in assay [6] (setting [7]) it was 0%; in assay [6] (setting [8]) it was 71% (active); in assay [6] (at 50.0 µM), 92.5% (active).

On to `C1CNC(CCNCCSCCNCCC2=NCCN2)=N1`, for which the growth inhibition in assay [1] (setting [7]) was 10%; in assay [1] (setting [8]), 90% (active); in assay [1] (at 50.0 µM), 95.1% (active); in assay [2] (setting [7]), 1%; in assay [2] (setting [8]), 75% (active); in assay [2] (at 50.0 µM), 84.2% (active). Also, the growth inhibition is 5% in assay [3] (setting [7]); 87% (active) in assay [3] (setting [8]); 91.9% (active) in assay [3] (at 50.0 µM); 5% in assay [4] (setting [7]); 72% (active) in assay [4] (setting [8]); 83.2% (active) in assay [4] (at 50.0 µM). For the same compound, the growth inhibition is -2% in assay [5] (setting [7]); 89% (active) in assay [5] (setting [8]); 93.5% (active) in assay [5] (at 50.0 µM); 1% in assay [6] (setting [7]); 91% (active) in assay [6] (setting [8]); 94.3% (active) in assay [6] (at 50.0 µM).

Take `CC1=CCCc2c1cc1ccc3cccc4ccc2c1c34`: the growth inhibition was 8% in assay [1] (setting [7]); -6% in assay [1] (setting [8]); 49.5% in assay [1] (at 50.0 µM); -7% in assay [2] (setting [7]); -8% in assay [2] (setting [8]); 79.7% (active) in assay [2] (at 50.0 µM). For the same compound, the growth inhibition in assay [3] (setting [7]) was -4%; in assay [3] (setting [8]) it was 16%; in assay [3] (at 50.0 µM), 94.2% (active); in assay [4] (setting [7]), -2%; in assay [4] (setting [8]), -8%; in assay [4] (at 50.0 µM) it was 28.1%. In addition, the growth inhibition is -5% in assay [5] (setting [7]); -10% in assay [5] (setting [8]); 91.2% (active) in assay [5] (at 50.0 µM); -11% in assay [6] (setting [7]); -6% in assay [6] (setting [8]); 89.8% (active) in assay [6] (at 50.0 µM).

Consider `COc1cc(C(Sc2ccccc2C(=O)O)Sc2ccccc2C(=O)O)ccc1O`, for which the growth inhibition in assay [1] (setting [7]) was 9%; in assay [1] (setting [8]), 91% (active); in assay [1] (at 50.0 µM) it was 95.5% (active); in assay [2] (setting [7]) it was 12%; in assay [2] (setting [8]) it was 88% (active); in assay [2] (at 50.0 µM), 95.6% (active). Also, the growth inhibition in assay [3] (setting [7]) is 21%; in assay [3] (setting [8]) it was 94% (active); in assay [3] (at 50.0 µM) it was 97.4% (active); in assay [4] (setting [7]) it was 8%; in assay [4] (setting [8]), 93% (active); in assay [4] (at 50.0 µM), 81.6% (active). Besides, the growth inhibition in assay [5] (setting [7]) is 12%; in assay [5] (setting [8]) it was 97% (active); in assay [5] (at 50.0 µM), 87.9% (active); in assay [6] (setting [7]), 14%; in assay [6] (setting [8]), 95% (active); in assay [6] (at 50.0 µM), 98.5% (active).
